Screening results deposited in PubChem by several laboratories.
An excerpt weighted towards active compounds, which were near 4.7% of everything screened.
EBI2 antag – antagonists of human EBI2 receptor. P32249. EBI2 beta-arrestin recruitment, luminescence, 7a,25-OHC stimulated. inhibition, % at 5 µM. hit rate 0.81% among 360,000. AID 651636; in the data active means inhibition above about 38%;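 further: enzyme fragment complementation signal reports receptor beta-arrestin coupling in cells; 0% = agonist plus DMSO wells and 100% = wells without agonist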
Target sequence (P32249 whole entry, looked up, the tested form may be a part): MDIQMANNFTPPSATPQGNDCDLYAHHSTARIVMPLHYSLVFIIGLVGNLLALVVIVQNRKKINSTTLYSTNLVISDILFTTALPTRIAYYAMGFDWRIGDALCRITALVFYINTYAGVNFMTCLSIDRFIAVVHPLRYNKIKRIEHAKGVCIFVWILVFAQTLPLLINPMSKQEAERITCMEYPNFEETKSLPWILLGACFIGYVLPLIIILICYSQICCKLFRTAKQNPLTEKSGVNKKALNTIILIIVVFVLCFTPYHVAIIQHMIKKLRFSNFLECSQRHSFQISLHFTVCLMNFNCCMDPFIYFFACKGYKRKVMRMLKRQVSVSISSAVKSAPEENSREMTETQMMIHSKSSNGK
tim23-1 inh – growth inhibitors of tim23-1 mutant yeast. S. cerevisiae tim23-1 growth, BacTiter-Glo luminescence, 24 h. inhibition, % at 20 µM. hit rate 1.3% among 330,000. AID 463212;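 active means growth inhibition of the mutant yeast at or above 50%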;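 further: temperature-sensitive mutant grown at 25 °C; plate controls were DMSO-treated mutant yeast for no effect and medium wells lacking yeast for full effect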
PfHsp90 set2 – growth inhibition of yeast expressing Plasmodium Hsp90; hit rate 0.32% among 310,000; S. cerevisiae expressing PfHsp90, BacTiter-Glo ATP, 48 h; yeast lacking PDR1 and PDR3 efflux regulators; inhibition, % at 9.4 µM;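 active means every replicate shows inhibition above about 80%, whatever the replicate mean, limit read from the data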;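 further: 0% = DMSO neutral controls and 100% = 20 µM radicicol positive controls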
SKKanGAS inh – inhibitors of SKKanGAS S. pyogenes growth in kanamycin (SK-promoter or general growth effect). hit rate 1.3% among 300,000. inhibition, % at 7.5 µM. BacTiter-Glo, 6 h;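 active means mean replicate score, as percent of positive control median, at least 50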;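 further: strain carries kanamycin resistance gene driven by streptokinase promoter and grows in 40 µg/ml kanamycin; loss of luminescence reflects streptokinase promoter inhibition or plain growth inhibition; 0% = median of DMSO wells and 100% = positive control at its reference dose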
tim10-1 inh – tim10-1 yeast growth inhibition. AID 463190. hit rate 2.2% among 330,000. inhibition, % at 20 µM. S. cerevisiae tim10-1 ts strain growth, BacTiter-Glo, 24 h;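 active means inhibition of at least 40%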;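 further: mutant grown at 25 °C; 0% = DMSO wells with yeast and 100% = wells holding no yeast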
TIM10 inh – inhibits growth of TIM10 yeast strain. inhibition, % at 10 µM. S. cerevisiae TIM10 strain growth, BacTiter-Glo luminescence, 24 h. hit rate 1.4% among 330,000;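 active means inhibition of 40% or more at the single tested concentration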;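 further: wild-type TIM10 isogenic control strain grown at permissive 25 °C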
tim10-1 confirm – confirmation of tim10-1 mutant yeast growth inhibitors; shares compounds with tim10-1 inh; S. cerevisiae tim10-1 ts strain growth, BacTiter-Glo, 24 h; inhibition, % at 20 µM; hit rate 56% among 7,400;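 active means inhibition of yeast growth at or above a set limit in either of two repeat tests at 20 µM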;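 further: tim10-1 mutant grown at permissive 25 °C to find synthetic lethal compounds; 0% = DMSO yeast wells and 100% = medium wells without yeast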
TIM10 conf – confirmation of TIM10 yeast growth inhibitors | shares compounds with TIM10 inh | S. cerevisiae tim10 strain growth, BacTiter-Glo luminescence, 24 h | inhibition, % at 10 µM | hit rate 63% among 4,600;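 active means inhibition of yeast growth at or above a set limit in either of two replicates at 10 µM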;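 further: this counterscreen used the strain with wild-type TIM10; 0% = yeast with DMSO and 100% = medium wells lacking yeast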
tim23-1 conf – confirmation of tim23-1 mutant yeast growth inhibitors | AID 463218 | hit rate 83% among 4,400 | inhibition, % at 20 µM | shares compounds with tim23-1 inh | S. cerevisiae tim23-1 growth, BacTiter-Glo luminescence, 24 h;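 active means inhibition above about 39% in either of two replicate wells at 20 µM, limit read from the data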;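 further: temperature-sensitive tim23-1 mutant grown at 25 °C; 0% = DMSO wells with yeast and 100% = medium wells without yeast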
Active calls of the source: *; nt = not tested or not shown.

SMILES	EBI2 antag	tim23-1 inh	PfHsp90 set2	SKKanGAS inh	tim10-1 inh	TIM10 inh	tim10-1 confirm	TIM10 conf	tim23-1 conf
O=C(O)c1ccc(-c2cccc(Cl)c2)o1	-1.1	4.5	nt	-6.6	14.8	-2.1	nt	nt	nt
O=C(c1ccccc1)c1c[nH]c2ccccc12	-8.8	nt	-14.2	1.1	nt	nt	nt	nt	nt
O=C(Nc1ccc(N2CCCCC2)cc1)c1ccc([N+](=O)[O-])o1	4.6	73.9*	4.3	13.4	59.4*	45.2*	47.3*	38.0*	69.7*
CCOC(=O)c1[nH]c(C=O)c(C(=O)OCC)c1C	-21.4	76.3*	-12.4	0.7	59.9*	67.3*	50.0*	54.8*	79.9*
CCCCN1C(=O)C(=Nc2cccc3cnccc23)c2ccccc21	21.1	71.1*	-22.4	9.0	44.7*	42.1*	46.4*	34.8*	67.3*
COc1ccccc1CNC(=S)Nc1ccc(S(N)(=O)=O)cc1	-0.1	-1.1	7.4	-3.2	11.3	2.6	nt	nt	nt
Cc1ccc(NC(=O)C2CCCC2)cc1Cl	-8.7	12.9	1.3	5.9	-11.4	12.3	nt	nt	nt
FC(F)(F)c1nnc2ccc(N3CCCCCC3)nn12	-0.7	50.1*	-4.8	nt	40.8*	17.7	25.0	nt	32.8
CC1CCc2c(sc3ncnc(SCC(=O)c4ccccc4)c23)C1 (configuration not stated)	6.2	6.7	15.9	-12.8	6.2	0.4	nt	nt	nt
Cc1cccc(OCCCSc2nc3ccccc3[nH]2)c1	3.7	-16.8	52.3	-19.0	-0.1	3.0	nt	nt	nt
CSc1ncnc2c1ncn2CCCN1CCN(C(=O)C2CC2)CC1	-4.6	nt	nt	nt	nt	nt	nt	nt	nt
C[C@H](NC(=O)C[C@@H]1C=C[C@@H](NC(=O)CN2CCOCC2)[C@@H](CO)O1)c1ccccc1	-9.8	nt	nt	nt	nt	nt	nt	nt	nt
C=CCNC(=O)/C(C#N)=C/c1cc(Br)ccc1OC	-5.4	87.6*	-9.9	-15.6	78.4*	83.0*	83.6*	91.0*	71.0*
O=C(C1=C(O)/C(=C/c2ccc(O)cc2)CCC1)C(F)(F)F	-2.0	51.8*	-1.9	nt	49.7*	16.9	16.4	nt	58.8*
COc1ccc(S(=O)(=O)NC(=O)C2(C)CCN2C(=O)C(C)(C)c2ccccc2)cc1 (configuration not stated)	-7.6	nt	nt	nt	nt	nt	nt	nt	nt
COc1ccccc1C(=O)NC(=S)Nc1ccccc1N1CCCC1	-2.9	36.3	nt	4.4	33.1	35.3	nt	nt	nt
COc1cc(/C=C/C(=O)c2ccc(C)c([N+](=O)[O-])c2)cc(OC)c1O	24.9	31.2	1.3	1.7	21.7	28.5	nt	nt	nt
CC#CC(=O)N1CCCC(Cc2cccc(OC)c2)(C(=O)OCC)C1 (configuration not stated)	13.2	18.1	9.4	-1.3	25.1	-4.4	nt	nt	nt
CCC[n+]1c2ccccc2cc2ccccc21	-12.6	56.1*	-15.4	-6.0	68.0*	66.5*	65.5*	61.5*	60.2*
Nc1nn2cc(-c3ccc(Br)cc3)nc2c2ccccc12	41.5	77.2*	-3.4	25.5	40.8*	59.5*	65.1*	65.0*	82.5*
Cc1ccc(-c2csc3nc[nH]c(=S)c23)cc1	1.6	49.7	-27.5	33.5	24.2	6.7	nt	nt	nt
O=C(Nc1ccccc1N1CCCC1)c1ccc([N+](=O)[O-])o1	-12.3	66.2*	-3.0	7.6	65.0*	52.5*	54.8*	44.7*	66.2*
CC(C)CCOc1ccc(C(=O)N2CCCC2C(=O)O)cc1 (configuration not stated)	3.9	-3.2	-5.5	3.6	-5.5	-8.9	nt	nt	nt
Cc1oc(-c2nc3ccccc3n2C)cc1C(=O)c1ccccc1	6.3	55.8*	43.4	16.3	47.8*	53.2*	32.7*	-28.6	72.7*
CCOc1ccc(C(C)(C)C)cc1S(=O)(=O)n1nc(C)cc1C	5.0	53.6*	31.7	5.2	45.7*	46.4*	40.8*	0.0	50.5*
SMILES	EBI2 antag	tim23-1 inh	PfHsp90 set2	SKKanGAS inh	tim10-1 inh	TIM10 inh	tim10-1 confirm	TIM10 conf	tim23-1 conf
CC(=O)NC1Sc2ccccc2N=C1c1ccccc1 (configuration not stated)	4.7	73.1*	-25.6	-9.2	42.8*	42.0*	53.6*	56.5*	79.0*
O=C1C2C3C=CC(C4CC34)C2C(=O)N1/N=C/c1ccc([N+](=O)[O-])o1 (configuration not stated)	-5.1	75.8*	-37.6	6.9	67.1*	45.1*	54.9*	46.5*	74.0*
CCS(=O)(=O)n1nc(-c2ccc(Cl)cc2)nc1SCc1ccccc1	nt	62.1*	nt	28.9	40.5*	9.3	1.9	nt	56.5*
O=C(/C=C/c1ccccc1O)c1ccco1	-8.6	51.9*	20.2	-8.7	43.7*	39.5	34.6*	nt	50.2*
COc1ccc(S(=O)(=O)n2nc(OC(=O)c3ccncc3)cc2N)cc1	-0.9	13.4	0.2	-1.6	22.9	16.2	nt	nt	nt
O=C1CC(c2ccccc2)CC(O)=C1C=Nc1cccc(Cl)c1 (configuration not stated)	15.9	84.8*	105.4*	3.5	89.2*	89.9*	78.9*	93.8*	85.1*
CCOC(=O)Cc1csc(NC(=O)Cn2c(=O)oc3ccccc32)n1	-10.1	6.6	-9.8	-3.6	-9.0	-17.4	nt	nt	nt
Cc1ccc(NC(=O)c2cc(-c3ccc(C)c(C)c3O)n[nH]2)cc1C	8.1	-16.6	-15.6	-0.8	-34.2	-19.0	nt	nt	nt
CCOc1ccc(S(=O)(=O)Nc2nc3ccccc3nc2Nc2ccc(N3CCOCC3)cc2)cc1	-2.3	24.6	18.0	18.4	22.2	8.9	nt	nt	nt
O=C(c1nnsc1S(=O)(=O)c1ccc(Cl)cc1)N1CCOCC1	-31.1	34.7	20.0	-0.9	37.8	17.2	nt	nt	nt
S=c1ncc2[nH]c(=S)[nH]c2[nH]1	13.1	nt	nt	nt	nt	nt	nt	nt	nt
NNc1nc(-c2ccccc2)nc(-c2ccccc2)c1Br	2.7	56.7*	8.0	16.1	46.3*	41.5*	33.3*	-4.4	45.6*
Cc1noc2ncnc(Sc3ccc(Br)cc3)c12	-34.8	65.3*	-20.8	6.0	53.7*	35.6	73.9*	nt	68.2*
COc1ccc(OC)c(NC(=O)c2ccccc2OC(C)=O)c1	-0.9	54.0*	-17.3	1.3	62.4*	21.5	32.2*	nt	49.5*
